The values below come from PubChem BioAssay (EPA / NIEHS).

Active and inactive are the calls of the source. How the source made its calls: active means hit-call score of the fitted dose curve at least 0.9, where 1 is the maximum; inactive means score below 0.9.

The assay can be described thus: ATG_TA_CIS: Attagene CIS-FACTORIAL HepG2 Assay for human TA Basal Promoter (AID 2282964). Conditions: HepG2 Attagene CIS-factorial TA basal promoter reporter; actives raise or lower the signal. As to the method:
ATG_CIS is a cell-based, multiplexed-readout assay that uses HepG2, a human liver cell line, with measurements taken at 24 hours after chemical dosing in a 24-well plate.ATG_TA_CIS is one of 52 assay component(s) measured or calculated from the ATG_CIS assay. It is designed to make measurements of mRNA induction, a form of inducible reporter, as detected with fluorescence intensity signals by Reverse transcription polymerase chain reaction (RT-PCR) and Capillary electrophoresis technology.Data from the assay component ATG_TA_CIS was analyzed into 1 assay endpoint. This assay endpoint, ATG_TA_CIS, was analyzed with bidirectional fitting relative to DMSO as the negative control and baseline of activity. Using a type of inducible reporter, measures of mRNA for gain or loss-of-signal activity can be used to understand the background control at the transcription factor-level as they relate to the gene . Furthermore, this assay endpoint can be referred to as a secondary readout, because this assay has produced multiple assay endpoints where this one serves a background control function. To generalize the intended target to other relatable targets, this assay endpoint is annotated to the background measurement intended target family, where the subfamily is internal marker.
Human liver HepG2 cells are transiently transfected with multiple reporter transcription units (MRTUs) in 6-well plates using FuGene 6 reagent (Roche; 3 ml FuGene/1 mg DNA). The MRTU constructs are regulated by a cis-regulating element (promoter). […] A major difference between the CIS and TRANS system is that in CIS activities of endogenous TFs are measured, whereas the TRANS assay evaluates changes in activities of exogenous, chimeric NR-Gal4 proteins. […] At the end of 24 hour incubation, total RNA was isolated using TriZol reagent (Invitrogen). The isolated RNA is then reverse-transcribed using oligo(dT) primer and Mo-MLV reverse transcriptase (Invitrogen) with DNAse I (Ambion) treatment for 30 min. The one-tenth of the produced cDNA was amplified by PCR using Taq DNA polymerase (Invitrogen) and two reporter sequence-specific primers. The PCR products were fluorescently labeled by primer extension with 6-arboxyfluorescein (6-FAM) 5'-labeled reporter sequence-specific primer (2 min at 95 C, 20 s at 68 C and 10 min at 72 C) and these products were digested with 5U of HpaI (New England Biolabs) for 2h at 37 C. The fragments were purified using Qiaquick PCR columns (Qiagen), analyzed on an ABI 3130xL genetic analyzer (Applied Biosystems) with peak positions identified by using a set of X-rhodamine (ROX)-labeled MapMarker1000 molecular weight standards (BioVentures). The raw capillary electrophoresis data was processed using Attagraph software (Attagene).
Regarding `FC(F)(F)C(=NOCC1OCCO1)c1ccc(Cl)cc1`, the result was inactive. As for `COCC(C)N` (stereo not given), the outcome was inactive. For the molecule `CCOC(=O)[C@H](C)O`, the outcome was inactive. On the same count and under the same terms, with `COCCOCCOCCOCCOC` the entry was “inactive”.

Turning to `O=C(O)C(c1ccc(Cl)cc1)c1ccc(Cl)cc1`, the outcome was inactive. For `CC(=O)NS(=O)(=O)c1ccc(N)cc1`, the result was inactive. Regarding `O=C1CCCCCCCCCCC(=O)OCCO1`, the molecule was called inactive.

Take `O=C(O)c1ccccc1Nc1cccc(C(F)(F)F)c1`: the concentration at half-maximal activity (AC50) is 100 µM (active). On to `Cc1ccc2oc(=O)ccc2c1`, for which the result was inactive. For the molecule `CC1=NN(c2cc(S(=O)(=O)O)ccc2Cl)C(=O)C1N=Nc1ccccc1` (stereo not given), the result was inactive.

As to `C=C(C)C(=O)OCC(C)C`, the molecule was called inactive. Take `CN(C)c1ccc(C(=N)c2ccc(N(C)C)cc2)cc1`: the molecule was classed as inactive. In the case of `NC(=O)c1ccccc1O`, the call was inactive. With `Cc1cnc(NC(=O)C2=C(O)c3ccccc3S(=O)(=O)N2C)s1`, the outcome was inactive. Regarding `CC(CC=O)CCCC(C)(C)O` (stereo not given), the molecule was called inactive. Turning to `CC1(C)O[C@@H]2C[C@H]3[C@@H]4C[C@H](F)C5=CC(=O)C=C[C@]5(C)[C@@]4(F)[C@@H](O)C[C@]3(C)[C@]2(C(=O)CO)O1`, the molecule was called inactive. On the same count and under the same terms, to `O=[N+]([O-])c1ccc(CO)cc1` belongs “inactive”; to `CCc1c(C(=O)O)c(=O)cnn1-c1ccc(Cl)cc1`, “inactive”. Take `O=Nc1ccc(O)cc1`: the molecule was classed as inactive. Consider `CCCCCCCC/C=C\CCCCCCCC(=O)O`, for which the call was inactive. For `C=COCCCC`, the molecule was classed as inactive.

With `Cc1cc(C)c(C)cc1C`, the molecule was classed as inactive. For `O=C(C=Cc1ccccc1)OCc1ccccc1`, the outcome was inactive. Turning to `C=CC(C)(C)C`, the molecule was called inactive.

On to `O=C1C=CC(=O)O1`, for which the molecule was called inactive. The same measure, in the same setting: to `CC(=O)CC(N)=O` belongs “inactive”.

As for `CCCCC(CC)COC(=O)c1ccccc1` (stereo not given), the call was inactive. On the same count and under the same terms, with `CCC(C)(C)C1CCCCC1OC(C)=O` (stereo not given) the entry was “inactive”; with `CC(C)(C)c1ccc(-c2ccc(C(C)(C)C)cc2)cc1`, “inactive”. As for `CCCCCCCCO[C@@H]1O[C@H](CO)[C@@H](O)[C@H](O)[C@H]1O`, the molecule was classed as inactive. Turning to `Nc1ccc2cc3ccccc3cc2c1`, the molecule was called inactive. The same measure, in the same setting: to `CCN(CC)c1ccc(C(=O)c2ccccc2C(=O)O)c(O)c1` belongs “inactive”; to `COc1ccc2nc(N)sc2c1`, “inactive”; to `COc1ccc(-c2coc3cc(O)ccc3c2=O)cc1`, “inactive”. In the case of `CCC(CO)CO`, the result was inactive. Consider `CCCCCCCCCCCSCC(=O)O`, for which the AC50 was 98 µM (active). For `Cc1ccc(C(C)c2ccc(C)c(C)c2)cc1C`, the molecule was classed as inactive. As for `CCCCC(CC)COC(=O)c1ccccc1O` (stereo not given), the call was inactive. On the same count and under the same terms, with `SCCc1cnccn1` the entry was “inactive”. As to `CC(=O)OCCC1CCCCC1`, the molecule was called inactive.
